# PubChem BioAssay AID1851 (National Center for Advancing Translational Sciences (NCATS), 2009)
# Among all 16,000 compounds or so, about 5,700 (36%) were called active. Not shown: some 24% with an inconclusive outcome. The list shows a part of the results. Values without a mark were called inactive. Calls follow the shape of the dose curve; as a rule, active = well fitted curve in the direction sought with a large enough effect; inconclusive = small, poorly fitted or top-dose-only effect, or effect the other way; inactive = no such curve, though single readings can be large or run the other way.
# Biological target: Cytochrome P450 1A2 (Homo sapiens) (UniProt P05177)
# Assay: Cytochrome panel assay with activity outcomes
# Details: recombinant CYP, pro-luciferin dealkylation, luminescence, p450-cyp1a2; series mostly up to 57.1 µM
# % is scaled to controls: 0 for no effect and ±100 for the full control effect.
# Sequence of Cytochrome P450 1A2 (Homo sapiens) (P05177 whole entry, looked up): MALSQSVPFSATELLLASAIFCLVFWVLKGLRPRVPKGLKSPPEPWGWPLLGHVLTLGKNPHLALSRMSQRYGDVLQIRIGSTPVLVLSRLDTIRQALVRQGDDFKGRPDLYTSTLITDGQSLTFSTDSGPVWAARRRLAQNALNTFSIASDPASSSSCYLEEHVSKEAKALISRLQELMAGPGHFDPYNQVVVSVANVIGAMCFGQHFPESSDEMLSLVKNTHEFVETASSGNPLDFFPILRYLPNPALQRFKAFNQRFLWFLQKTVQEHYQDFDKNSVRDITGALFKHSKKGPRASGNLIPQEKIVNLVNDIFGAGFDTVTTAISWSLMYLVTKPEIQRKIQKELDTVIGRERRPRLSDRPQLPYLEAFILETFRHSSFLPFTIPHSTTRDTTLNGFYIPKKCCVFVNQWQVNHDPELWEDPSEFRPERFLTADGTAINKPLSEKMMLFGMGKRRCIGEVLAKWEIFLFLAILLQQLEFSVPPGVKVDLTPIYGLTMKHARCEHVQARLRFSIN
Structure (SMILES),AC50,"activity, negative = inhibition"
CSc1nnc(-c2sccc2OCc2ccccc2)n1C,7.08 µM (active),
Cc1cc(C)n(-c2ccc(C(=O)Nc3cc(C(F)(F)F)ccc3N3CCOCC3)cc2)n1,inactive,
CC(=O)Nc1ccc2c(c1)OCCOCCOc1cc(NC(C)=O)ccc1OCCOCCOCCO2,inactive,
CCCn1c(-c2ccccc2)nc2c(=O)n(C)c(=O)[nH]c21,inactive,
CCN(CCO)Cc1csc2cccc(Br)c12,11.2 µM (active),
CC(C)(C)CNCCO,,6.23% [at 2.29 µM]
COc1cccc(Cn2c(=O)c(-c3cccs3)nc3cnc(OC)nc32)c1,3.16 µM (active),
Cn1cccc1C(=O)N1CCC2(CC1)CN(Cc1ccc(C#N)cc1)C2,inactive,
Clc1ccc(CSc2nnc(-c3sccc3-n3cccc3)o2)cc1,2.82 µM (active),
CC(C)CO/N=C1/C[C@@H](O)[C@@H](O)[C@@H]2[C@@H]3C(=O)N([C@@H](C)c4ccccc4)C(=O)[C@H]3CC[C@H]12,,4.53% [at 11.4 µM]
COC(=O)c1ccccc1OCC(=O)N1CCN(c2ccc(OC)cc2)CC1,inactive,
COC(=O)C1=C(C)C(c2ccc(OC)cc2)NC(=S)N1 (centres undefined),inactive,
O=C(Nc1nnc(CCS(=O)(=O)c2ccc(Br)cc2)s1)c1ccc([N+](=O)[O-])cc1,inactive,
CCC(C)NC(=O)C1c2cc(OC)c(OC)cc2C(=O)N(C)C1c1cccs1 (centres undefined),inactive,
CC(=O)c1cnc2c(C(=O)O)cnn2c1C,inactive,
Cc1noc(C)c1-c1ccc2ncnc(N3CCN(C)CC3)c2c1,12.6 µM (active),
OCCNc1nc2ccccc2[nH]1,inactive,
O=C(Cn1c(=O)n(Cc2ccco2)c(=O)c2c3c(sc21)CCCCC3)c1ccccc1,12.6 µM (active),
Cc1nn(Cc2ccccc2Cl)c(C)c1NC(=O)CCCn1nc(C)c([N+](=O)[O-])c1C,inactive,
CC(C)(C)C(=O)N1CCC(O)(CS(=O)(=O)Cc2ccc(Cl)cc2)CC1,inactive,
Cc1cccc(OCCCC(=O)Nc2ccccc2C(F)(F)F)c1,11.2 µM (active),
CCOc1cc(NC(=S)Nc2cccc(C)c2)c(OCC)cc1NC(=O)CC(C)C,5.01 µM (active),
c1ccc(CSc2nnc([C@@H]3CCCN3)o2)cc1,25.1 µM (active),
Fc1ccc(-c2[nH]ncc2-c2nnnn2-c2ccccc2)c(F)c1,inactive,

Structure (SMILES),AC50,"activity, negative = inhibition"
CCN=C1NN=C(c2ccc(C)cc2)CS1,20 µM (active),
O=C(O)c1cc2c(cc1S(=O)(=O)O)[C@H]1[C@@H]([C@H]3[C@H]2[C@@]2(Cl)C(Cl)=C(Cl)[C@]3(Cl)C2(Cl)Cl)[C@]2(Cl)C(Cl)=C(Cl)[C@@]1(Cl)C2(Cl)Cl,,-14.5% [at 11.4 µM]
CCOc1c(OC(C)=O)ccc(/C=C2\N=C(SCC)SC2=O)c1[N+](=O)[O-],0.631 µM (active),
N#C/C(=C\c1cn[nH]c1-c1ccccc1)C(=O)NC1CCCCCC1,11.2 µM (active),
CCOc1cc(-c2noc(N)c2C#N)cc(OCC)c1OCC,0.141 µM (active),
COc1cc(CC(=O)O)c(C(C)=O)cc1OC,inactive,
O=c1c2ccccc2c(-c2ccccc2)nn1-c1ccc(Cl)c(Cl)c1,0.126 µM (active),
Cc1ccccc1-c1nc(N2CCNCC2)c2ccccc2n1,5.01 µM (active),
O=c1oc2c(CN3CCOCC3)c(O)ccc2c2ccccc12,1.26 µM (active),
C[C@@]1(CCOCc2ccccc2)NC(=O)NC1=O,,-13.5% [at 11.4 µM]
COc1ncc2nc(-c3ccccc3)c(=O)n(-c3ccccc3)c2n1,2 µM (active),
CCN[C@@H]1C[C@H](C)S(=O)(=O)c2sc(S(N)(=O)=O)cc21,inactive,
COc1ccc(OC)c(Nc2nc(-c3sc(NC(=O)c4ccccc4)nc3C)cs2)c1,inactive,
COc1ccccc1CNc1ncnc2ccc(-c3ccccc3OC)cc12,1 µM (active),
CCn1nc(C)c(NC(=O)/C=C/c2cnn(C)c2C)c1C,inactive,
CO[C@H]1[C@@H](OC(N)=O)[C@H](O)[C@@H](Oc2ccc3c(O)c(NC(=O)c4ccc(O)c(CC=C(C)C)c4)c(=O)oc3c2C)OC1(C)C,inactive,
CSc1nncc(-c2ccc(F)c(F)c2)n1,3.55 µM (active),
O=C(NCc1ccccc1)c1sc(=S)n2c1[nH]c(=O)c1ccccc12,8.91 µM (active),
Nc1cc(Cl)nc(N/N=C/c2ccccc2[N+](=O)[O-])n1,2 µM (active),
S=C(S)O[C@@H]1C[C@@H]2C[C@H]1[C@@H]1CCC[C@H]21,inactive,
COc1ccc(-c2nc3cnc(Nc4cccc(OC)c4)nc3n(Cc3cccs3)c2=O)cc1,inactive,
CC[C@@H]1OC(=O)[C@H](C)[C@H](O[C@@H]2C[C@](C)(OC)[C@H](O)[C@H](C)O2)[C@H](C)[C@H](O[C@@H]2O[C@@H](C)C[C@@H](N(C)C)[C@@H]2O)[C@](C)(O)C[C@H](C)C(=O)[C@H](C)[C@H](O)[C@]1(C)O,,-3.13% [at 25.6 µM]
CC(Cc1ccccc1)NC(=O)CSc1nc2nc3c(cc2c(=O)n1-c1ccccc1)COC(C)(C)C3 (centres undefined),inactive,
Cc1ccc(C(=O)NNC(=O)CSc2nnc(-c3ccncc3)n2-c2ccc(C)cc2)cc1,inactive,

Structure (SMILES),AC50,"activity, negative = inhibition"
O=C(O)COC(=O)Cc1ccccc1Nc1c(Cl)cccc1Cl,inactive,
CCN1C(=O)[C@H]2[C@H]3[C@H](O)[C@H](O)C/C(=N/OC[C@@H](O)COCc4ccco4)[C@@H]3CC[C@@H]2C1=O,,-5.56% [at 11.4 µM]
CC1CC(C)CN(CCCNC(=O)C2CCCN(c3nnc(N4CCCC4=O)s3)C2)C1 (centres undefined),inactive,
C[N+](C)(C)CCN(Cc1ccc(Cl)cc1)c1ccccn1,inactive,
COc1ccc(C(C(=O)NC2CCCCC2)N2CCC3(CC2)OCCO3)cc1 (centres undefined),inactive,
C[n+]1cc2c3c(ccc2c2ccc4cc5c(cc4c21)OCO5)OCO3,3.98 µM (active),
COC(=O)CSC1=C(C#N)C(c2cccc(F)c2)CC(=O)N1 (centres undefined),inactive,
Cc1ccc(Nc2ccc(-n3ccnc3)nn2)cc1C,0.158 µM (active),
CCCCOc1ccc(C(=O)NCc2ccco2)cc1,1.26 µM (active),
O=C(O)CONC(=O)c1cc(OCC(F)(F)F)ccc1OCC(F)(F)F,inactive,
Cc1cc(NC(=S)NC(=O)CC(C)C)ccc1Br,5.62 µM (active),
CC1(C)SC(=S)N(Cc2ccc3c(c2)OCO3)C1N(O)C(=O)NC1CCCCC1 (centres undefined),inactive,
COCCn1c(=O)c(-c2ccc(Cl)cc2)nc2cnc(Oc3ccccc3)nc21,0.794 µM (active),
NN(CC(=O)O)CC(=O)O,,1.78% [at 11.4 µM]
COc1ccc(-c2ccc(=O)n(CC(=O)Nc3nnc(C(C)C)s3)n2)cc1OC,inactive,
C=C[C@H](N)CCC(=O)O,inactive,
COC(=O)c1cn(NC(=O)c2ccc(F)cc2)c(=O)c2ccccc12,inactive,
Cc1onc(-c2c(Cl)cccc2Cl)c1C(=O)Nc1ccc2c(c1)OCO2,3.16 µM (active),
N#Cc1cccc(-c2nc(NCc3cccnc3)c3ccccc3n2)c1,0.251 µM (active),
Cc1nn(C(C)C(=O)N2CCc3ccccc32)c(C)c1[N+](=O)[O-] (centres undefined),inactive,
COc1cc(CN2CCN(C(=O)CC(C)C)CC2)cc(OC)c1OC,inactive,
O=C(O)c1ccccc1/C=N\N=C1c2ccccc2-c2ccccc21,0.316 µM (active),
CC(C)NC(=O)/C(=N\O)c1ccccc1,inactive,
CC(C)(C)C1CCc2c(C(=O)N/N=C/c3cccs3)csc2C1 (centres undefined),inactive,

Structure (SMILES),AC50,"activity, negative = inhibition"
Cc1cc(C)nc(SCCc2cccc[n+]2C)n1,,-18.6% [at 2.29 µM]
CCC[C@@H]1C[C@@]1(CCC)C(NC(=O)c1ccc(-c2ccccc2)cc1)c1cccc(Cl)c1 (some centres undefined),inactive,
COc1cc(/C=N\Nc2nc3ccccc3[nH]2)cc(OC)c1OC,10 µM (active),
COC(=O)[C@H](C)NC(=O)C/C=C\[C@@H](C)[C@H]1C=C[C@H](O)[C@@H](CO)O1,,-5.17% [at 11.4 µM]
COC(=O)c1ccccc1NC(=O)C1CCN(C(=O)c2ccc(OC)cc2)CC1,inactive,
Cc1ccc(C)c(N(CC(=O)NC2CCCC2)C(=O)c2cc3cc4cccc(C)c4nc3s2)c1,inactive,
COc1cccc(NC(=O)C2c3cc(OC)c(OC)cc3C(=O)N(C)C2c2cccnc2)c1 (centres undefined),inactive,
CN(C)c1ccc(/C=C2/C(=O)Nc3ccccc32)cc1,0.1 µM (active),
NS(=O)(=O)c1cc(C(=O)O)cc(N2CCCC2)c1Oc1ccccc1,inactive,
CCNc1ncc2ncc(=O)n(Cc3ccc(F)cc3)c2n1,1 µM (active),
CCCCCCCCCCCCCC(=O)O[C@H](CC(=O)O)C[N+](C)(C)C,inactive,
c1ccc(-c2n[nH]c(-c3ccccc3)c2-c2nc3ccccc3[nH]2)cc1,8.91 µM (active),
Cc1noc(NS(=O)(=O)c2cccc3c(N(C)C)cccc23)c1C,inactive,
NC(=O)C(=O)O,inactive,
O=C(CN(c1ccccc1)S(=O)(=O)c1ccccc1[N+](=O)[O-])NN=C1CCCCCCC1,inactive,
Cc1ccc(NCC(=O)N/N=C\c2ccc([N+](=O)[O-])o2)cc1,1.41 µM (active),
C[C@H](Nc1ncnc2sc3c(c12)CCC3)C(=O)O,inactive,
CCOC(=O)N/N=C/c1ccccc1F,6.31 µM (active),
Cc1nc2cnc(Nc3ccccc3)nc2n(C)c1=O,1.26 µM (active),
O=C(CSc1nc2ccccc2s1)N1c2ccccc2Sc2ccc(C(F)(F)F)cc21,1.12 µM (active),
c1ccc(CN(CC2=NCCN2)c2ccccc2)cc1,inactive,
CN(Cc1ccco1)c1ncnc2ccc(-c3cccc(NS(C)(=O)=O)c3)cc12,0.398 µM (active),
